Bioassay records (PubChem)
WRN inhibitor: blocks human WRN helicase. Q14191. Potency, µM (top dose mostly 114 µM), inactives show at the top dose activity change, negative = inhibition, actives largely listed as inhibitors. WRN helicase unwinding, fluorescent forked duplex, kinetic. AID 651768. 0.46% of 360,000 active; note: % is set by controls: 0 for no effect and ±100 for the full control effect; nearly all actives have a fitted effect of over 55% in size
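Screening of the MLSMR collection measured strand separation of a quenched forked DNA duplex (100 nM) by 20 nM WRN with 2 mM ATP, all final. Compounds were preincubated with enzyme 15 min at room temperature.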
FEN1 inh: human FEN1 inhibition | P39748 | Recombinant FEN1 flap cleavage, fluorescence, 15 min | Potency, µM (highest dose often 114 µM), for inactives: at the top dose activity change, negative = inhibition, actives largely listed as inhibitors | 0.35% of 390,000 active | AID 588795; note: % is set by controls: 0 for no effect and ±100 for the full control effect; nearly all actives have a fitted effect of over 65% in size
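FEN1 at 10 nM preincubated with compounds 15 min at room temperature, then flap DNA substrate added at 50 nM final. Signal read at 0 and 15 min; concentration-response fitted with four-parameter Hill equation.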
Pol eta inh: inhibitors of human DNA polymerase eta. 1.2% of 390,000 active. recombinant Pol eta, fluorescent DNA replication assay. Potency, µM (titrated, usually from 114 µM), for the others: top-dose activity change, negative = inhibition, most hits filed as inhibitors; note: % is set by controls: 0 for no effect and ±100 for the full control effect
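Pol eta (10 nM) was preincubated with compounds for 15 min at room temperature, after which fluorescent replication substrate (50 nM final) was added to start the reaction. Fluorescence was read kinetically at 0 and 10 min.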
POLK inh: blocks human DNA polymerase kappa activity; Q9UBT6; purified Pol kappa, fluorescent DNA synthesis assay, 10 min; Potency, µM (doses to about 107 µM), for the others: at the top dose activity, negative = inhibition, usual class: inhibitors; 0.53% of 400,000 active; note: % is set by controls: 0 for no effect and ±100 for the full control effect
Target sequence (Q9UBT6 whole entry, looked up): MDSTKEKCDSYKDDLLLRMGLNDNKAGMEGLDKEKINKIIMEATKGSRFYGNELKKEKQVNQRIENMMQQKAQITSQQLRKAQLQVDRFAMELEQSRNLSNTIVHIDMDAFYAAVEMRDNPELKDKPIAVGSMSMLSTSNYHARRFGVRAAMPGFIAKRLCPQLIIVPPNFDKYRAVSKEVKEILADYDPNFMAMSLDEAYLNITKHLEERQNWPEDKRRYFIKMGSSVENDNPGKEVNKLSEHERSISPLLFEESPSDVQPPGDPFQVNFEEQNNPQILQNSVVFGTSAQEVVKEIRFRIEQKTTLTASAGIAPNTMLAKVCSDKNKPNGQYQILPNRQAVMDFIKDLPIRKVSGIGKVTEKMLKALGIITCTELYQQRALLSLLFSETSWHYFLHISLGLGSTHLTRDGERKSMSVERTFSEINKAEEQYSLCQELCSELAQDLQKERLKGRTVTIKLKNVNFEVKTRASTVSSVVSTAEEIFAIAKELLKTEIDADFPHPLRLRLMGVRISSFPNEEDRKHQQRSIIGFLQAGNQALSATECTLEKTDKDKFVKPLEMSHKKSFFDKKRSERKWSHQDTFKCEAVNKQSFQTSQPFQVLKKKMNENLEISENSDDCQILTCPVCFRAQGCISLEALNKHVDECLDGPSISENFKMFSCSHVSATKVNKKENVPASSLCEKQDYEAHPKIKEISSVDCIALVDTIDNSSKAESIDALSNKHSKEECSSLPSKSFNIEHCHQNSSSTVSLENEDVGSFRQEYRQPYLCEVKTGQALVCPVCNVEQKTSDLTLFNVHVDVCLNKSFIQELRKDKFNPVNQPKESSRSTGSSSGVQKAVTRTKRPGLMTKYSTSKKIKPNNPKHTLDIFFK
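Pol kappa 10 nM + cpd, 15 min RT; start w/ substrate 50 nM final; fluorescence kinetic read, 0 and 10 min. Neg ctrl: buffer, no enzyme.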
POLI inh: inhibitors of human DNA polymerase iota. Q9UNA4. Pol iota fluorescent replication assay, 10 min. Potency, µM (doses to about 115 µM), for the others: top-dose activity, negative = inhibition, usual class: inhibitors. 1% of 390,000 active. AID 588590
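Pol iota at 10 nM preincubated 15 min with compounds at room temperature; reaction started with fluorescent substrate, 50 nM final. Fluorescence read kinetically at 0 and 10 min; buffer-only wells as negative control.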
POLB inh: inhibitors of human DNA polymerase beta. P06746. Pol beta primer extension/strand displacement, fluorescence kinetic. Potency, µM (highest dose often 114 µM), for inactives: top-dose activity change, negative = inhibition, actives largely listed as inhibitors. 1.3% of 340,000 active. AID 485314; note: % is set by controls: 0 for no effect and ±100 for the full control effect
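Pol beta (10 nM) and compounds were preincubated 15 min at room temperature, then 50 nM substrate (final) started primer extension/strand displacement. Reads were taken at 0 and 10 min; concentration-response data were fitted to a four-parameter Hill equation.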
* marks the source's active call; other numbers are inactive results; [ ] = another dose, or the depositor's remark. Most compounds without a hit are left out; they make up all but 2.4% or so of the library. Calls come from the whole dose curve; as a rule, active = well fitted curve in the direction sought with a large enough effect; inconclusive = small, poorly fitted or top-dose-only effect, or another doubt; inactive = no such curve, though single readings can be large; an effect the other way counts as inactive or inconclusive. Potency is the fitted concentration of half-maximal effect.

What do the screens show for `Clc1ccc(OCc2nc(-c3ccc(-n4cccc4)cc3)no2)cc1`?
FEN1 inh: -9%; Pol eta inh: -9%; POLK inh: -22%; POLI inh: 89µM*; POLB inh: 0%

How did CCOC(=O)c1ccc2[nH]c3c(c2c1)CCCC3 do in these assays?
WRN inhibitor: -4%; FEN1 inh: -2%; Pol eta inh: -5%; POLK inh: -13%; POLI inh: 19%; POLB inh: 0%

Results for CCC(C)C(=O)OCC1(c2ccc(C)cc2OC(=O)C(C)C)CO1 (stereo not given) ?
WRN inhibitor: 1%; FEN1 inh: -9%; Pol eta inh: -17%; POLK inh: -25%; POLI inh: inconclusive; POLB inh: 40µM*

Results for COc1ccc(OC)c(-c2ccc(C(=O)O)o2)c1 ?
POLK inh: -16%

What do the screens show for `COc1cccc(-c2nc(NCCN3CCOCC3)c3ccccc3n2)c1`?
POLK inh: 3%[60.1 µM]

What do the screens show for `CC(C)(O)c1ccc2c(c1)CCC1C(C)(C(=O)O)CCCC21C` (stereo not given)?
WRN inhibitor: -11%; FEN1 inh: -16%; Pol eta inh: inconclusive; POLK inh: -39%; POLI inh: inconclusive; POLB inh: 40µM*

How did COc1ccc(OC)c(NC(=O)c2cc3cc(C)ccc3n2C)c1 do in these assays?
FEN1 inh: -5%; Pol eta inh: -15%; POLK inh: 5%; POLI inh: 40%; POLB inh: 3%

What do the screens show for `COc1cc(/C=C\c2ccc(OC)cc2OC)cc(OC)c1`?
POLK inh: -13%[19.4 µM]

How did c1ccc(-c2ccc(OCCN3CCCC3)cc2)cc1 do in these assays?
POLK inh: 14%[60.1 µM]

How did COc1cc(/C=C/c2nnc3c4ccccc4ncn23)cc(OC)c1OC do in these assays?
WRN inhibitor: 56µM*; FEN1 inh: -29%; Pol eta inh: -14%; POLK inh: -20%; POLI inh: -2%; POLB inh: inconclusive

How did Cn1nnnc1Sc1ncnc2scc(-c3ccccc3)c12 do in these assays?
WRN inhibitor: -17%; FEN1 inh: 3%; Pol eta inh: inconclusive; POLK inh: -12%; POLI inh: inconclusive; POLB inh: 28µM*

Results for CCc1ccc(NC(=O)C(C)OC(=O)c2ccc(NS(=O)(=O)c3ccc(C)c([N+](=O)[O-])c3)cc2)cc1 (stereo not given) ?
WRN inhibitor: -2%[11.6 µM]; FEN1 inh: -12%; Pol eta inh: 79µM*; POLK inh: inconclusive; POLI inh: inconclusive; POLB inh: -2%

What do the screens show for `Cc1cc(S(=O)(=O)N2CCN(Cc3noc(CCC(=O)N4CCCCC4)n3)CC2)ccc1F`?
FEN1 inh: 5%; Pol eta inh: -14%; POLK inh: -15%; POLI inh: 22%; POLB inh: 2%

What do the screens show for `COC(=O)Cn1c(CCS(=O)(=O)c2ccc(C)c(C)c2)nc2ccccc21`?
WRN inhibitor: -6%; FEN1 inh: 2%; Pol eta inh: -1%; POLK inh: -12%; POLI inh: 24%; POLB inh: 1%

How did CC(C)c1ccc(NC(=O)CCC(=O)NCc2ccco2)cc1 do in these assays?
WRN inhibitor: -2%; FEN1 inh: -5%; Pol eta inh: -14%; POLK inh: 2%; POLI inh: 155%; POLB inh: 2%

What do the screens show for `Cc1cc(N=Nc2ccc(C)c(N=Nc3cc(C)c(N)cc3N)c2)c(N)cc1N`?
WRN inhibitor: -7%[11.6 µM]; FEN1 inh: 22µM*; Pol eta inh: -9%; POLK inh: 50µM*; POLI inh: inconclusive; POLB inh: inconclusive

Results for COc1cn(CC(=O)Nc2ccccc2)c(CN2CCCCC2)cc1=O ?
FEN1 inh: 24%; Pol eta inh: -10%; POLK inh: 0%[60.1 µM]; POLI inh: 15%; POLB inh: -12%

How did CCNc1ccccc(C(=O)/C=C/c2ccc3c(c2)OCO3)c1=O do in these assays?
WRN inhibitor: 56µM*; FEN1 inh: inconclusive; Pol eta inh: 10µM*; POLK inh: 25µM*; POLI inh: inconclusive; POLB inh: 56µM*

How did CCOc1ccc(C(NC(=O)CC)c2c(O)ccc3ccccc23)cc1 (stereo not given) do in these assays?
WRN inhibitor: 1%; FEN1 inh: -24%; Pol eta inh: -10%; POLK inh: -4%; POLI inh: -15%; POLB inh: 0%

Results for N[C@@H](Cc1cc(I)c(Oc2ccc(O)cc2)c(I)c1)C(=O)O ?
POLK inh: 2%[19.4 µM]

What do the screens show for `COc1cc(/C=N/NC(=O)CSc2ccccn2)ccc1O`?
WRN inhibitor: 0%; FEN1 inh: 5%; Pol eta inh: -3%; POLK inh: -5%; POLI inh: -16%; POLB inh: inconclusive

How did CC(=O)Nc1cccc(NC(=O)CCn2cnc3cc(C)c(C)cc32)c1 do in these assays?
WRN inhibitor: -9%; FEN1 inh: -5%; Pol eta inh: inconclusive; POLK inh: -32%; POLI inh: inconclusive; POLB inh: 25µM*

What do the screens show for `COCCN(C(=O)c1cc(-c2ccco2)nc2ccccc12)c1c(N)n(Cc2ccccc2)c(=O)[nH]c1=O`?
WRN inhibitor: inconclusive; FEN1 inh: inconclusive; Pol eta inh: 22µM*; POLK inh: inconclusive; POLI inh: 18µM*

How did Cc1ccc(C(=O)OCC(=O)Nc2ncc(Cl)cc2Cl)cc1NC(=O)c1ccco1 do in these assays?
WRN inhibitor: -16%; FEN1 inh: 2%; Pol eta inh: inconclusive; POLK inh: -28%; POLI inh: 50µM*; POLB inh: inconclusive

What do the screens show for `CNc1cc(-c2ccccc2C)ncn1`?
POLK inh: 5%[60.1 µM]

Results for COc1ccc(CCN2C(=O)CC(C(N)=O)SC2=Nc2ccccc2)cc1 (stereo not given) ?
WRN inhibitor: -17%[57.1 µM]; FEN1 inh: 5%; Pol eta inh: inconclusive; POLK inh: -21%; POLI inh: 79µM*; POLB inh: inconclusive
